Records with an inconclusive call do not appear. Values without a mark were called inactive. Calls of active or inactive are those of the source. Calls follow the shape of the dose curve; as a rule, active = well fitted curve in the direction sought with a large enough effect; inconclusive = small, poorly fitted or top-dose-only effect, or another doubt; inactive = no such curve, though single readings can be large; an effect the other way counts as inactive or inconclusive.

The target of assay [1] is Cellular tumor antigen p53 (Homo sapiens) (UniProt P04637). The assay can be described thus: Primary qHTS for small molecule compounds that upregulate eGFP-tagged delta133p53alpha (in N-terminal) cells. (AID 2060322).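 Also: cells pre-induced with doxycycline then dosed without doxycycline; series mostly up to about 56 µM; 0% = DMSO vehicle and 100% = reference activator; nearly all actives have a fitted effect of over 75% in size.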 The following applies: NCI-H358 eGFP-delta133p53alpha fluorescence, 24 h; activation: hits give high values. The essentials:
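NCI-H358 cells pre-induced 24 h with 10 ng/ml doxycycline for eGFP-delta133p53alpha, plated dox-free and exposed 24 h at 37C to titrated compounds. Fixed, Hoechst-stained; gated GFP peak intensity by laser scanning cytometry, normalized to DMSO (0%) and 57.5 uM 5-azacytidine (100%).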

Assay [2] is described as follows: BET inhibitor-based combinations targeting novel dependencies in MECOM-rearranged (r) AML: SET-2 cell line (AID 2202231). Also: nearly all actives have a fitted effect of over 35% in size. Also: potency is read from the fitted curve at half-maximal effect.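 As to viability: plate controls were DMSO treated cells for no effect and wells without cells for full effect.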 The following applies: SET-2 AML cells viability, CellTiter-Glo luminescence, 48 h; viability: hits give low values, concentration not given here. The essentials: (§1)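 Cells were plated at 500 per well and exposed to an 11-point dose series of each drug for 48 hr. Viability was measured by CellTiter-Glo luminescence, normalized to DMSO and empty-well controls, and summarized as AUC and per-cell-line Z-AUC.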

Assay [3] can be described thus: BET inhibitor-based combinations targeting novel dependencies in MECOM-rearranged (r) AML: MV-4-11 cell line (AID 2202233). Also: nearly all actives have a fitted effect of over 45% in size. Also: potency is read from the fitted curve at half-maximal effect. The method in brief:
(§2)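 Activity is given as area under the curve and as Z-AUC, mean-centred within each cell line. It comes from 11-point dose curves normalized to DMSO and empty wells. CellTiter-Glo luminescence was read after 48 hr drug exposure of 500 cells/well.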

A short description of assay [4]: BET inhibitor-based combinations targeting novel dependencies in MECOM-rearranged (r) AML: HNT-34 cell line (AID 2202234). Also: nearly all actives have a fitted effect of over 35% in size. Also: potency is read from the fitted curve at half-maximal effect. The method in brief: as §2
Assay [5] in a line: BET inhibitor-based combinations targeting novel dependencies in MECOM-rearranged (r) AML: UCSD-AML1 cell line (AID 2202235).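 Also: series mostly up to about 46 µM; plate controls were DMSO vehicle wells for no effect and blank wells for full effect; nearly all actives have a fitted effect of over 40% in size.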 The method in brief: as §2
Assay [6] can be described thus: BET inhibitor-based combinations targeting novel dependencies in MECOM-rearranged (r) AML: AML-191 cell line (AID 2202236;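 also: plate controls were vehicle wells for no effect and wells without cells for full effect; nearly all actives have a fitted effect of over 35% in size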). The method in brief: as §1
Assay [7] in a line: BET inhibitor-based combinations targeting novel dependencies in MECOM-rearranged (r) AML: AML-194 cell line (AID 2202237;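 also: plate controls were vehicle wells for no effect and wells without cells for full effect; nearly all actives have a fitted effect of over 40% in size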). The essentials: as §1

Cellular tumor antigen p53 (Homo sapiens), sequence (P04637 whole entry, looked up): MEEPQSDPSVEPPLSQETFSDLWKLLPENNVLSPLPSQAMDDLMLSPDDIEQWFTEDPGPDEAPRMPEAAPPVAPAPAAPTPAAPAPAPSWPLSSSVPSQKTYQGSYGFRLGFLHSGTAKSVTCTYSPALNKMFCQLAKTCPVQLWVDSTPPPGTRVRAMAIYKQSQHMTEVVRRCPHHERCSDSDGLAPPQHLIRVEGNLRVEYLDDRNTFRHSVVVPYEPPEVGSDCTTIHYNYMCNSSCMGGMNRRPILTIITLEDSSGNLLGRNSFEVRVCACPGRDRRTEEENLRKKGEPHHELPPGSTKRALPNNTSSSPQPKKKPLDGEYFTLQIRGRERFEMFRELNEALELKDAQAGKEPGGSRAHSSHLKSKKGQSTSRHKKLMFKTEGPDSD

For `O=C(CN1C(=O)C2(CCCC2)NC[C@H]1c1cc(F)cc(F)c1)Nc1ccc2c(c1)C[C@@]1(C2)C(=O)Nc2ncccc21`, the activation in assay [1] is 22.6%. Further, the viability in assay [2] is 98.8%. Further, the Potency entry in assay [3], in assay [4], in assay [5], in assay [6] and in assay [7] was “inactive” each time.
On to `CCCCCCCN(CC)CCCC(O)c1ccc(NS(C)(=O)=O)cc1` (centres undefined), for which, in assay [1], the activation was 5.18%. The viability in assay [2] is 96.2%. For the same compound, the Potency entry in assay [4], in assay [5] and in assay [6] was “inactive” throughout.
As to `NCC1CCC(C(=O)O)CC1` (centres undefined), the activation in assay [1] was 20.7%. Also, the viability in assay [2] is 115%. In addition, the Potency entry in assay [3], in assay [4], in assay [5] and in assay [7] was “inactive” in each case.
`CCOC(=O)O[C@]1(C(=O)OCCl)CC[C@H]2[C@@H]3CCC4=CC(=O)C=C[C@]4(C)[C@H]3[C@@H](O)C[C@@]21C`: in assay [1], the activation was -7.34%. Moreover, in assay [2], the Potency was 1.05 µM (active). The Potency entry in assay [3], in assay [4] and in assay [7] was “inactive” each time.
`NC(=O)c1ccc(I)c([N+](=O)[O-])c1`: the activation in assay [1] is 13.8%. Besides, the viability in assay [2] was 105%. The Potency in assay [3] is 16.6 µM (active). Besides, the Potency entry in assay [5] was “inactive”.
Regarding `C=Cc1c(C)c2cc3nc(cc4[nH]c(cc5nc(cc1[nH]2)C(C)=C5CCC(=O)O)c(CCC(=O)OC)c4C)[C@@]1(C)C3=CC=C(C(=O)OC)[C@H]1C(=O)OC`, in assay [1], the activation is 9.63%. Further, the viability in assay [2] is 97.6%. Moreover, the Potency was 26.3 µM (active) in assay [3] and 18.6 µM (active) in assay [4]. For the same compound, the Potency result in assay [5], in assay [6] and in assay [7] was “inactive” throughout.

For the origin of these results see PubChem BioAssay (NCATS).
